Tau fluor counter – counter-screen for tau fibril formation inhibitors; Potency, µM (titrated, usually from 57.7 µM), inactives show at the top dose activity change, negative = decrease; 0.93% of 280,000 active; tau K18 P301L Alexa594 fluorescence, heparin fibrillization; also: nearly all actives have a fitted effect of over 55% in size
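Human K18 P301L tau (15 uM unlabeled plus 0.24 uM Alexa 594-labeled, final) in 100 mM sodium acetate pH 7 was mixed with compound and 20 uM heparin and incubated 6 hr at 37 C.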
GoLoco inh red – RGS12 GoLoco-Gai1 interaction inhibition; Gai1:RGS12 GoLoco peptide FP, rhodamine, 10 min; 0.44% of 230,000 active; Potency, µM (titrated, usually from 61.6 µM), for inactives: at the top dose activity, negative = inhibition, most hits filed as inhibitors; P63096; active = well fitted inhibition curve with a large enough effect, not every such curve was filed as active; inactive = no such curve, though single readings can be large or run the other way; also: nearly all actives have a fitted effect of over 30% in size
Target sequence (P63096 whole entry, looked up): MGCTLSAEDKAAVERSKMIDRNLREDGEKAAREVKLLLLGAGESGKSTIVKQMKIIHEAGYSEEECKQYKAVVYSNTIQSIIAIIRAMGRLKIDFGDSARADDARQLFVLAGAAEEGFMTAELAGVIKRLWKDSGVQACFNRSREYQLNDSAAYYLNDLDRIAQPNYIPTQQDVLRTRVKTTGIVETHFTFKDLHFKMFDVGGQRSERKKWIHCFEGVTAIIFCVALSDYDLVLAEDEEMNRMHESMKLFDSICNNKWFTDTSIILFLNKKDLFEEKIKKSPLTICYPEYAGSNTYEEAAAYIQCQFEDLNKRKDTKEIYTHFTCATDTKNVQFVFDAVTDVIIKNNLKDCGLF
Tau ThT inhib – tau fibrillization inhibition (ThT binding); recombinant tau K18 P301L, heparin-induced fibrillization, ThT fluorescence; 2.1% of 270,000 active; P10636; Potency, µM (highest dose often 57.4 µM), for inactives: at the highest dose activity, negative = inhibition, hits mostly inhibitors; AID 1460; also: nearly all actives have a fitted effect of over 55% in size
Target sequence (P10636 561-689 P618L limits assumed): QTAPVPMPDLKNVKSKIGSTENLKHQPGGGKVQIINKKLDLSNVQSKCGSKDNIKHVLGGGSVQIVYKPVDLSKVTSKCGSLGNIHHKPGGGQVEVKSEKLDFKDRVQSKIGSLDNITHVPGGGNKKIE
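Using a mix of unlabeled (15 uM) and Alexa 594-labeled (0.24 uM) tau K18 P301L, heparin-triggered fibrillization over 6 hr at 37 C was scored by ThT fluorescence.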
TexasRed fluor – alters Texas Red total fluorescence, flagging assay interference | TRb/SRC2 Texas Red total fluorescence interference | Potency, µM (top dose mostly 106 µM), inactives show top-dose fluorescence change, negative = quenching | 0.29% of 280,000 active | AID 1479; active = well fitted curve in either direction with a large enough effect; inconclusive = small, poorly fitted or top-dose-only effect
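Human TRb ligand-binding domain at 0.6 uM with 20 nM Texas Red SRC2 peptide in Tris buffer containing 1 uM T3 and 5% DMSO, incubated with compound 5 h at ambient temperature. Total fluorescence (555/632 nm) calculated as parallel + 2 × perpendicular.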
TRb SRC2 PPI – disrupts binding of human TR beta to SRC2. AID 1469. Potency, µM (doses to about 106 µM), inactives show at the highest dose activity change, negative = inhibition, usual class: inhibitors. P10828. 0.065% of 280,000 active. TRbeta-SRC2 peptide binding, fluorescence polarization; receptor liganded with 1 µM T3;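 also: plate controls were bound peptide for no effect and peptide without receptor for full effect; nearly all actives have a fitted effect of over 50% in size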
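Human TRb ligand-binding domain (0.6 uM) is mixed with 20 nM Texas Red SRC2 peptide and 1 uM T3; after compound addition and 5 hr at ambient temperature, polarization is measured and normalized to unbound and bound controls.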
Tau fibril FP – tau fibrillization inhibition (FP); 0.39% of 280,000 active; P10636; Potency, µM (highest dose often 57.7 µM), inactives show at the top dose activity, negative = inhibition, most hits filed as inhibitors; K18 P301L tau heparin fibrillization, Alexa594 FP, 6 h; also: nearly all actives have a fitted effect of over 55% in size
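Recombinant K18 P301L […], labeled with Alexa 594 at 0.24 uM over 15 uM unlabeled; heparin inducer 20 uM final; 37 C, 6 hr; FP endpoint.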
Active calls of the source: *; ? = inconclusive; nt = not tested or not shown; [ ] = dose if it differs, or a comment. This is a sample that favours compounds with a hit; in the whole collection about 3.1% have one here. Unless noted, calls follow the shape of the dose curve; as a rule, active = well fitted curve in the direction sought with a large enough effect; inconclusive = small, poorly fitted or top-dose-only effect, or another doubt; inactive = no such curve, though single readings can be large; an effect the other way counts as inactive or inconclusive. Unless noted, % is scaled to controls: 0 for no effect and ±100 for the full control effect; potency is read from the fitted curve at half-maximal effect.

SMILES | Tau fluor counter | GoLoco inh red | Tau ThT inhib | TexasRed fluor | TRb SRC2 PPI | Tau fibril FP
Cc1nn(CC2CCCCC2)c(N)c1-c1ccccc1 | -14.9% | 6.8% | ? | -2.4% | -4.2% | 6.3%
O=C1NNC(c2ccccc2)=N/C1=C\c1ccccc1Cl | -8.5% | 1.7% | ? | -5.3% | -22.2% | ?
Cc1cccc(Nc2nc(-c3ccc4c(c3)OCCO4)cs2)c1 | 12.6µM*[quencher] | 3.5% | 7.08µM* | -3.7% | -0.6% | 4.3%
COc1cc2c(cc1OC)CN(C(=O)CCN1C(=O)C3CCCCC3C1=O)CC2 (stereo not drawn) | 2.1% | 3.4% | -1.0% | -0.2% | 3.9% | 5.6%
Cc1cccc(N2CCn3c2nc2c3c(=O)n(CCc3ccccc3)c(=O)n2C)c1 | ? | nt | -17.9% | 8.5% | 6.0% | -12.4%
O=C(OCn1ncc(Cl)c(Cl)c1=O)c1ccc(F)cc1 | -19.9% | -7.3% | ? | -1.4% | -7.4% | ?
COc1cccc(NS(=O)(=O)c2ccc3[nH]cc(C(=O)NCCc4ccc(C)cc4)c(=O)c3c2)c1 | ? | nt | 8.2% | ? | -18.1% | ?
NC(=O)NC(=O)COC(=O)c1ccc(Cl)c(S(=O)(=O)N(Cc2ccccc2)c2ccc(Cl)cc2)c1 | ? | 9.8% | -7.4% | 2.8% | -1.9% | 11.2µM*
Cc1ccc(-c2[nH]c(-c3ccc(C(=O)O)cc3)nc2-c2ccccc2)cc1 | -18.3% | 6.3% | -17.8% | -1.9% | -9.8% | 7.1%
COc1ccc(-c2cc(C(F)(F)F)nc(SCCC(=O)Nc3cccc(O)c3)n2)cc1 | ? | nt | 2.1% | 4.6% | 2.6% | 14.1µM*
CCN(CC)C(=O)Nc1c(C)n(C)n(-c2ccccc2)c1=O | 8.2% | 5.0% | 4.4% | 1.7% | -20.4% | 11.3%
CCOc1ccccc1CNCCNCC(C)O (stereo not drawn) | 1.7% | -3.1% | -8.7% | -7.4% | -1.7% | -0.1%
O=C(CCCN1C(=O)/C(=C/c2ccco2)SC1=S)Nc1cccc(C(=O)O)c1 | -18.0% | 15.0% | 15.8µM* | -15.8% | 4.3% | -13.6%
Cc1ccc(-c2noc(CCC(=O)Nc3ccc(C)cn3)n2)cc1 | 9.6% | 13.6% | 14.3% | -7.8% | -3.6% | -7.3%
COc1ccc(/C=C/C(=O)c2ccc(O)cc2)cc1 | -11.2% | 0.1% | ? | -3.3% | -0.3% | -3.2%
CCC(Sc1nnc2c3ccccc3n(CC)c2n1)C(=O)Nc1sc2c(c1C#N)CCCC2 (stereo not drawn) | -24.3% | 22.2% | ? | 1.3% | 5.8% | -9.3%
CCC1CN(C(=O)N2CCC(C(=O)NCc3ccc(N(C)C)cc3)CC2)c2ccccc2O1 (stereo not drawn) | -17.7% | nt | -16.3% | 2.5% | -0.9% | 8.6%
NC(=O)C1CCN(C2CC(=O)NC2=O)CC1 (stereo not drawn) | -7.4% | -3.7% | -10.2% | -3.4% | 0.6% | -1.2%
COc1ccccc1/C=C/c1nc(C#N)c(NCCc2ccccc2)o1 | 3.55µM*[quencher] | nt | ? | -4.5% | -5.6% | ?
Cc1nn(-c2nnc(NCc3ccccc3)nn2)c(C)c1Br | ? | 7.2% | 14.1µM* | -1.4% | -3.3% | 10.5%
O=C(COCc1cc(-c2ccc(F)cc2)on1)Nc1cc(Cl)ccc1O | -24.9% | nt | -16.3% | -6.0% | 10.2% | -1.3%
O=C(Oc1cccc2c(O)cccc12)c1ccccc1 | 12.6µM*[quencher] | 4.5% | ? | 0.0% | 0.8% | 10.9%
O=C(/C=C/Nc1ccccc1O)c1ccco1 | -26.0% | 2.0% | 12.6µM* | -5.7% | 2.7% | -6.8%
CCc1ccc(NC(=O)C2CCN(C(=O)N3CC(CC)Oc4ccccc43)CC2)cc1 (stereo not drawn) | 15.8µM*[quencher] | nt | ? | -3.2% | 0.1% | ?
CC(=O)c1ccc(NC(=O)CSc2nc(N)c3cc4c(nc3n2)CCCC4)cc1 | -18.8% | 56.4% | -17.7% | 89.1µM*[quencher] | -21.8% | -10.0%
SMILES | Tau fluor counter | GoLoco inh red | Tau ThT inhib | TexasRed fluor | TRb SRC2 PPI | Tau fibril FP
O=C(NCC(c1cccnc1)N1CCN(Cc2ccccc2)CC1)C(=O)Nc1ccc(F)cc1 (stereo not drawn) | 5.0% | nt | 5.5% | 5.0% | -8.4% | -2.3%
Cc1ccc(NCC(=O)N/N=C/c2cc3ccccc3nc2Cl)cc1 | ? | 5.5% | 17.8µM* | -4.4% | ? | 1.8%
COC(=O)c1c(-c2cccs2)csc1NC(=O)CN1CCOCC1 | -5.2% | 7.5% | -9.3% | -1.1% | -1.6% | -1.4%
Cn1cc(/C=C2/SC(=O)N(c3ccccc3)C2=O)c2ccccc21 | -17.2% | -5.9% | 5.9% | 0.0% | -2.5% | 5.0%
Cc1nn(-c2ccccc2)c(Cl)c1/C=N/Nc1ccc(Cl)c(C(=O)O)c1 | -24.2% | -12.1% | ? | -3.3% | -1.3% | 8.5%
O=C(Nc1ccc(Cl)c(-c2nc3ccccc3[nH]2)c1)c1ccc2c(c1)OCO2 | ? | -6.6% | ? | -5.4% | 0.5% | 17.8µM*
COc1cc(/C=N\NC(=O)c2ccc(C)nc2)ccc1OC(=O)c1ccc2c(c1)OCO2 | -26.0% | -26.7% | -4.3% | 0.1% | -5.8% | 25.1µM*
COc1ccc(CCNc2nc(-c3sc(N)nc3C)cs2)cc1OC | ? | 23.6% | 14.1µM* | -3.3% | 4.0% | ?
CC[C@@H]1C(c2ccc(F)cc2)=NN(c2ccccc2)[C@H]1C(=O)N1CCOC1=O | ? | 5.0%[88.7 µM] | -10.2%[81.4 µM] | -7.2% | 2.1% | -4.2%[81.3 µM]
Cc1ccc(O)c(NC(=O)c2ccc(Br)c(S(=O)(=O)N3CCCCC3)c2)c1 | 12.6µM*[quencher] | nt | -11.7% | ? | -11.4% | -3.5%
CC[C@@H](C)[C@@H](CO[C@@H](Cc1ccccc1)C(=O)N[C@@H](CCS(C)(=O)=O)C(=O)OC(C)C)NC[C@@H](N)CS | -11.0% | -26.5% | 35.5µM* | -7.0% | -2.8% | ?
COc1ccccc1C(=O)NCCSc1c(C)[nH]c2ccccc12 | 15.8µM*[quencher] | nt | ? | -1.2% | 3.0% | 2.5%
Cc1ccc(/C=N/n2cnc3sc(-c4ccccc4)cc3c2=O)o1 | -15.4% | 5.6% | ? | -2.2% | -2.5% | -1.9%
COc1ccc(N/C=C\C(=O)c2ccc(Br)cc2)cc1OC | -10.3% | 0.3% | 3.16µM* | -2.0% | 9.7% | -0.4%
CN(C)c1ccc(/C=C2/C(=O)N(c3ccc([N+](=O)[O-])cc3)N=C2N2CCOCC2)cc1 | ? | 2.7% | 15.8µM* | -5.4% | ? | -6.5%
CC1=NN(c2ccccc2)C(=O)C1C=Nc1ccc(N(C)C)cc1 (stereo not drawn) | ? | 4.8% | 7.94µM* | 12.4% | ? | 4.9%
CCc1ccc(S(=O)(=O)/N=C2/C=C(Sc3ncn[nH]3)C(=O)c3ccccc32)cc1 | ? | -25.7% | 3.98µM* | -21.2% | 20µM* | 11.2µM*
Cc1cc(-c2csc(N)n2)c(C)n1C | ? | 40.1% | 31.6µM* | 8.4% | -15.8% | ?

Assay outcomes from PubChem BioAssay.
